Measured values: ChEMBL document CHEMBL1961873, “Compounds: GSK PKIS; Assays: Nanosyn kinase panel” (2012)
Where “and” joins values, the source holds several entries; their conditions need not be identical. Equal entries are not always repeated.

Legend:
[1] = biological target: RAF proto-oncogene serine/threonine-protein kinase (Homo sapiens) (UniProt P04049); conditions: at 1 µM;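 further: values are the mean percent inhibition of CRAF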
[2] = biological target: T1, Interleukin-1 receptor-associated kinase 4 (Homo sapiens) (UniProt Q9NWZ3); conditions: at 0.1 µM
T1 sequence (whole entry): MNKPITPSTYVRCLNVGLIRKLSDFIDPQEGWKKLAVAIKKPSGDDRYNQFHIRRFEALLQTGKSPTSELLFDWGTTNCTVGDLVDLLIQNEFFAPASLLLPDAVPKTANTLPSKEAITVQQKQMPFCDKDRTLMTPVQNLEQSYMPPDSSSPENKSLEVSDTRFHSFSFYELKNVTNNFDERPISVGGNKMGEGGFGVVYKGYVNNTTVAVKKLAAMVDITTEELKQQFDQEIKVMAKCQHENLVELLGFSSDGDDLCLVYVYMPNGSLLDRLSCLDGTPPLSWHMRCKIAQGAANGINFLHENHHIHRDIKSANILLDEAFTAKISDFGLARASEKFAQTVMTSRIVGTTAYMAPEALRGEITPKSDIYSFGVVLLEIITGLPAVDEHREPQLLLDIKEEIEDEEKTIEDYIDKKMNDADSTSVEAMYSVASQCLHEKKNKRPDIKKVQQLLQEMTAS

[3] = biological target: T1, Interleukin-1 receptor-associated kinase 4 (Homo sapiens); conditions: at 1 µM
[4] = biological target: Leucine-rich repeat serine/threonine-protein kinase 2 (Homo sapiens) (UniProt Q5S007); conditions: at 0.1 µM
Leucine-rich repeat serine/threonine-protein kinase 2 (Homo sapiens), sequence (Q5S007 whole entry): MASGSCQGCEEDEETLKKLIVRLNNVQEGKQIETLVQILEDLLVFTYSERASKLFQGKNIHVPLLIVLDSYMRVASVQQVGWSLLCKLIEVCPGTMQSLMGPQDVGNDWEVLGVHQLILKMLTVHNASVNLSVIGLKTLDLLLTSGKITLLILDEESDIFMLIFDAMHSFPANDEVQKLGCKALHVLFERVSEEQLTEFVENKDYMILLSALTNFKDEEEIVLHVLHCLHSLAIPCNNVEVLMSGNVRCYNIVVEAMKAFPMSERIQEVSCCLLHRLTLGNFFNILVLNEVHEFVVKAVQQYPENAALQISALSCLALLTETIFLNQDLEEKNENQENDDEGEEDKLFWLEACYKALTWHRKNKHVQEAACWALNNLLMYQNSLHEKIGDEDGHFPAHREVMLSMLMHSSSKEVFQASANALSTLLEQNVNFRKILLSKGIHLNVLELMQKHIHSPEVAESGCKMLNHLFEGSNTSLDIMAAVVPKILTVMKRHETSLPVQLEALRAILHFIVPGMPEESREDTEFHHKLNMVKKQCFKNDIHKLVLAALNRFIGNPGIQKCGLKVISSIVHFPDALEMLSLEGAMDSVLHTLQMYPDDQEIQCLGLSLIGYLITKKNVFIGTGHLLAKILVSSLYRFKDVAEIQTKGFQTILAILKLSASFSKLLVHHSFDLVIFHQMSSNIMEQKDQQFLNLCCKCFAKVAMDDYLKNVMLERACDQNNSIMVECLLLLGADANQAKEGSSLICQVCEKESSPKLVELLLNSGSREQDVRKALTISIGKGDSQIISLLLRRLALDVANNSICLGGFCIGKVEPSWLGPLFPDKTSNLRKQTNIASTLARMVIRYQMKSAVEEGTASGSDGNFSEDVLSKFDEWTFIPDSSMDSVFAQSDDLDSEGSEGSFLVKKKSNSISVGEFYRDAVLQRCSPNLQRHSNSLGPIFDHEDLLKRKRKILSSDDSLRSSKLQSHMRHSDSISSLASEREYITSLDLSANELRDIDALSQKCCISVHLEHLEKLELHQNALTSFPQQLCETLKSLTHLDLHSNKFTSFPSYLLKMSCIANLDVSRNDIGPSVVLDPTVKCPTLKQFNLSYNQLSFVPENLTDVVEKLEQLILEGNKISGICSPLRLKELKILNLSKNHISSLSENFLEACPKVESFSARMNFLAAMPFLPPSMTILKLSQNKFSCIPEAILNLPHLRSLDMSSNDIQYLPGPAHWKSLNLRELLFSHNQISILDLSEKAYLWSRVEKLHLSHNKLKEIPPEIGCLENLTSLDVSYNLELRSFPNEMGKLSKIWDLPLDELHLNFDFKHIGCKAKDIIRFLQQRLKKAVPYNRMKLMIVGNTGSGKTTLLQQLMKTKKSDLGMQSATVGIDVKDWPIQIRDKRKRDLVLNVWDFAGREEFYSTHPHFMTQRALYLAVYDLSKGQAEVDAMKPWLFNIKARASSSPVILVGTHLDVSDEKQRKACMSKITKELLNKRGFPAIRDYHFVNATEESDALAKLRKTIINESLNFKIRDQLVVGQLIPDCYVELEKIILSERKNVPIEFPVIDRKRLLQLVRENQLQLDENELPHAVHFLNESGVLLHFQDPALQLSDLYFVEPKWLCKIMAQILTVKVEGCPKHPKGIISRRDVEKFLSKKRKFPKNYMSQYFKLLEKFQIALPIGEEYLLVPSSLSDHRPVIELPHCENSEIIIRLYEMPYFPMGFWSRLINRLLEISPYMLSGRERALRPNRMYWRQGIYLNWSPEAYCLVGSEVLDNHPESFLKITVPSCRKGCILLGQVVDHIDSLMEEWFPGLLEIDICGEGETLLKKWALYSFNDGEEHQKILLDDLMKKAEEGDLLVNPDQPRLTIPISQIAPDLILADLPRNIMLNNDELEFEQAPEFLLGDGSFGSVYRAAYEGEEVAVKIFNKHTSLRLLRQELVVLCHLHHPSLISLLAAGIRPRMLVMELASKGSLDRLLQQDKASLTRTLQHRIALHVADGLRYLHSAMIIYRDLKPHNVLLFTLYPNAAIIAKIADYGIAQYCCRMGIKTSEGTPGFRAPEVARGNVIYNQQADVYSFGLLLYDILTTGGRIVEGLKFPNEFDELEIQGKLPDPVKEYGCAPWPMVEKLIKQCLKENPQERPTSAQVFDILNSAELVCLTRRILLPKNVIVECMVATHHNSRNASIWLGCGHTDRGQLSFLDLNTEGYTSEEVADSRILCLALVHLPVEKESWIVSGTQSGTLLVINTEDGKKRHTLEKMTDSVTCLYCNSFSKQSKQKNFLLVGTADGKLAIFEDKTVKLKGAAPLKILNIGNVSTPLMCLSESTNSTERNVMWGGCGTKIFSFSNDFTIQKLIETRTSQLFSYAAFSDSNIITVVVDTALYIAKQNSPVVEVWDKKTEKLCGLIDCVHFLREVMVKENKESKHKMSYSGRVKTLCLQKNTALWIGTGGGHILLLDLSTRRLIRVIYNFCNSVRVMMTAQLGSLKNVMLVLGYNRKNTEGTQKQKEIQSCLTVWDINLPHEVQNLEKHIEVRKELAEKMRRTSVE

[5] = biological target: Leucine-rich repeat serine/threonine-protein kinase 2 (Homo sapiens) (UniProt Q5S007); conditions: at 1 µM
[6] = system: Leucine-rich repeat serine/threonine-protein kinase 2 (Homo sapiens), Q5S007 [G2019S]; conditions: at 0.1 µM
Leucine-rich repeat serine/threonine-protein kinase 2 (Homo sapiens), Q5S007 [G2019S], sequence (Q5S007 whole entry G2019S): as the sequence (Q5S007 whole entry) above, with G2019S counted along it

[7] = system: Leucine-rich repeat serine/threonine-protein kinase 2 (Homo sapiens), Q5S007 [G2019S]; conditions: at 1 µM

RAF proto-oncogene serine/threonine-protein kinase (Homo sapiens), sequence (P04049 whole entry): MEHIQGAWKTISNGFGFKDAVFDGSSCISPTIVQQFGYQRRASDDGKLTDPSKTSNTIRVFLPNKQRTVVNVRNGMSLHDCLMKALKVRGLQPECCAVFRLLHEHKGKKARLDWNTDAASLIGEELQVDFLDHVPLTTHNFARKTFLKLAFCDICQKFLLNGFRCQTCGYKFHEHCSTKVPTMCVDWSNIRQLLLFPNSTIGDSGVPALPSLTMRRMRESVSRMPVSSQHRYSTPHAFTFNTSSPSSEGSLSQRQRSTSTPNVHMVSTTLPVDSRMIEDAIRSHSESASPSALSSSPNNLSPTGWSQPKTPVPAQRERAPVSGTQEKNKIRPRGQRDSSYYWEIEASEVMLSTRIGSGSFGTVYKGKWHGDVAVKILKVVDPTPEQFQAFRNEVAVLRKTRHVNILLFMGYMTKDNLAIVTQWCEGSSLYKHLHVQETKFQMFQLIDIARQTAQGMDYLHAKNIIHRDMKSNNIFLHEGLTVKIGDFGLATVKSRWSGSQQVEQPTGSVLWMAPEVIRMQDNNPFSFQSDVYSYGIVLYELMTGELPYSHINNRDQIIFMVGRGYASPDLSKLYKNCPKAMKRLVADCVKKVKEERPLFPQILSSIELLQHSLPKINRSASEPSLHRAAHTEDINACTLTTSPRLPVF

Row | SMILES | inhibition [1] | inhibition [2] | inhibition [3] | inhibition [4] | inhibition [5] | inhibition [6] | inhibition [7]
1 | Cc1nnc(-c2cccc(-c3ccc(C(=O)NCC4CC4)cc3)c2)o1 | 1.67% | -1.48% | 2.66% | 3.32% | 5.55% | 4.33% | 7.83%
2 | Cc1ccc(-c2cc3c(NC(=O)C4CC4)ncnc3o2)cc1 | -2.51% | -1.3% | 2.26% | 9.7% | 12.2% | 9.7% | 16.6%
3 | CNC(=O)c1ncccc1Nc1nc(Nc2cc3c(cc2OC)CCCN3C(=O)CN(C)C)nc2[nH]ccc12 | -9.95% | -0.32% | 2.65% | 29.7% | 26.6% | 65.3% | 64.5%
4 | CN1CCC(n2cnc(-c3ccc(F)cc3)c2-c2ccnc(NCCO)n2)CC1 | 1.26% | -1.44% | 1.47% | 3.06% | 4.49% | 4.69% | 5.35%
5 | O=C(O[C@H]1CN[C@H](C#Cc2cc3ncnc(Nc4ccc5c(ccn5Cc5cc(F)ccc5F)c4)c3s2)C1)N1CCOCC1 | -3.01% | 3.45% | 2.43% | 3.48% | 6.3% | 3.23% | 5.91%
6 | CCn1c(-c2nonc2N)nc2cncc(C(=O)NCCNC)c21 | 0.85% | 2.49% | 3.05% | 6.11% | 28.8% | 13% | 51.8%
7 | O=C(O[C@H]1CN[C@H](C#Cc2cc3ncnc(Nc4ccc(OCc5cccc(F)c5)c(Cl)c4)c3s2)C1)N1CCOCC1 | 0.51% | 1.13% | 2.48% | 2.8% | 7.32% | 4.61% | 8.39%
8 | CS(=O)(=O)Nc1ccc(-c2ccc3c(NC(=O)C4CC4)n[nH]c3c2)cc1 | 5.45% | -4.64% | 1.75% | 9.03% | 5.46% | 9.88% | 15.1%
9 | c1ccc(-c2n[nH]cc2-c2ccnc(-c3ccc(OCCn4ccnc4)cc3)c2)nc1 | -2.1% | 4.92% | 0.82% | 0.79% | 7.44% | 3.12% | 14.5%
10 | CS(=O)(=O)CCNCc1ccc(-c2ccc3ncnc(Nc4ccc(OCc5ccccc5)cc4)c3c2)o1 | 2.22% | 1.54% | 1.78% | 3.3% | 6.64% | 2.93% | 7.35%
11 | NS(=O)(=O)c1cccc(N/C=C2\C(=O)Nc3ccccc32)c1 | 2.59% | 2.9% | 2.37% | 3.41% | 15.8% | 6.57% | 34%
12 | Cc1c2ccc(N(C)c3ccnc(Nc4cccc(S(N)(=O)=O)c4)n3)cc2nn1C | 41% | 4.14% | 3.25% | 0.45% | 9.99% | 1.58% | 12.6%
13 | CN1CCC(C(=O)Nc2n[nH]c3nc(-c4ccc(O)cc4)c(Br)cc23)CC1 | 2.83% and -8.49% | 3.04% and 2.37% | 2.24% and 1.33% | -2.84% and -1.67% | 2.03% and 7.36% | -0.31% and 1.49% | 4.77% and 5.48%
14 | Fc1cccc(COc2ccc(Nc3ncncc3C#Cc3ccccc3)cc2Cl)c1 | 5.17% | 0.71% | 2.43% | 3.65% | 7.01% | 4.05% | 6.17%
15 | COc1ccc(-c2nn3ncccc3c2-c2ccnc(Nc3ccc(F)c(F)c3)n2)cc1 | -4.25% | -0.54% | 1.76% | 5.52% | 9.6% | 6.22% | 7.92%
16 | CC1=C(C(=O)Nc2ccc3[nH]nc(C)c3c2)C(c2ccc(C(F)(F)F)cc2)CC(=O)N1 (configuration not stated) | -1.39% | -3.01% | 1.5% | 5.54% | 21.3% | 9.85% | 49.5%

Row | SMILES | inhibition [1] | inhibition [2] | inhibition [3] | inhibition [4] | inhibition [5] | inhibition [6] | inhibition [7]
17 | CC1(C)CC(n2cnc(-c3ccc(F)cc3)c2-c2ccnc(N)n2)CC(C)(C)N1 | 2.12% | 4.73% | 0.49% | 0.31% | 5.05% | 2.37% | 6.19%
18 | c1cnn2ncc(-c3ccnc(NCCCN4CCOCC4)n3)c2c1 | -5.16% | 2.04% | 1.39% | 1.69% | 1.57% | 2.1% | 5.03%
19 | Cc1cc(O)cc(C)c1/C=C/c1cncc(C(=O)OC(C)(C)C)c1 | -0.4% | 3.06% | 1.36% | 6.27% | 9.43% | 6.75% | 10.9%
20 | COc1cc2c(cc1Nc1nc(Nc3cccc(F)c3C(N)=O)c3cc[nH]c3n1)N(C(=O)CN1CCN(C(C)C)CC1)CC2 | -4.19% | -0.19% | -0.43% | 25.8% | 76.8% | 41.5% | 59.8%
21 | CS(=O)(=O)CCNCc1ccc(-c2ccc3ncnc(Nc4ccc(OCc5cccc(C(F)(F)F)c5)cc4)c3c2)o1 | -2.29% | 2.1% | 3.11% | 1.61% | 5.55% | 4.24% | 7.8%
22 | Nc1nonc1-c1nc2cnccc2n1C1CC1 | 5.43% and 2.92% | -0.18% and 2.38% | 2.91% and 1.65% | 8.81% and 0.08% | 15.4% and 10.4% | 13.3% and 5.33% | 44.6% and 35%
23 | Fc1ccc(Nc2nccc(-c3c(-c4ccc(C(F)(F)F)cc4)nn4ncccc34)n2)cc1F | 1.86% | -4.78% | 1.81% | 5.42% | 7.08% | 5.93% | 10.4%
24 | COc1cccc(Nc2nccc(-c3cnn4ncccc34)n2)c1 | -1.47% | 0.48% | 11.1% | 9.98% | 21.1% | 13.3% | 54.8%
25 | CS(=O)(=O)CCNCc1ccoc1-c1ccc2ncnc(Nc3ccc(OCc4ccccc4)cc3)c2c1 | -1.65% | 0.62% | 1.15% | 1.37% | 3.82% | 2.44% | 2.57%
26 | O=C(Nc1n[nH]c2nnc(-c3cccnc3)cc12)C1CC1 | -3.13% | -0.42% | -0.13% | 0.99% | 4.69% | 2.42% | 5.79%
27 | CCS(=O)(=O)c1ccc(OC)c(Nc2ncc(-c3cccc(F)c3)o2)c1 | -3.37% | 2.36% | 5.42% | 2.2% | 14.5% | 6.1% | 27.9%
28 | COc1cc(Nc2ncc(-c3ccccc3)o2)cc(OC)c1 | -1.38% | 2.03% | 2.83% | 0.94% | 6.82% | 2.33% | 12.5%
29 | COC(=O)Nc1nc2cc(Oc3ccc(NC(=O)Nc4ccccc4)cc3)ccc2[nH]1 | 17.3% | 2.38% | 0.86% | 3.5% | 6.86% | 3.61% | 4.1%
30 | Cc1cc(O)cc(C)c1/C=C/c1cncc(C(N)=O)c1 | 5.31% | -1.86% | 0.71% | 1.8% | 6.26% | 3.18% | 13.3%
31 | CS(=O)(=O)Nc1ccc(-c2cc(-c3ccccc3)cc(C(N)=O)c2N)cc1 | -4.37% | 0.55% | 1.37% | 1.64% | 4.15% | 3.87% | 5.66%
